High-throughput results as filed in PubChem.
Most compounds without a hit are left out; they make up all but 1.8% or so of the library.
RAD52 inh: inhibitors of human RAD52 DNA annealing. recombinant RAD52 DNA annealing, FRET fluorescence. inhibition, % at 18.7 µM. 360,000 compounds, 0.46% hits. AID 651710;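 active means every replicate showing at least 50% inhibition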
LGR2 inh: Drosophila LGR2 receptor signaling inhibition; HEK293 LGR2, CRE-luciferase, bursicon-stimulated, 4 h; inhibition, % at 9.99 µM; 380,000 compounds, 0.35% hits; AID 720647;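 active means drop in luminescence signal, shown as inhibition above about 50% in the replicate tests, limit read from the data, passing the limit was not always enough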;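 further: agonist challenge used bursicon conditioned medium at about half maximal strength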
EWS-Fli block: blocks EWS/Fli oncoprotein-driven transcription. A673 NR0B1-luciferase reporter, viability-normalised. 350,000 compounds, 0.67% hits. AID 651661. inhibition, % at 12.6 µM;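 active means mean inhibition of at least 50% after viability correction, with every replicate also passing that limit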;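 further: firefly luciferase signal divided by Alamar Blue viability fluorescence both relative to DMSO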
F508del corr: correctors of CFTR F508del function in bronchial epithelial cells | CFBE cells, YFP halide quenching; stimulated with forskolin plus potentiator P3; % fluorescence drop versus neutral controls | activity (quench increase), % at 7.58 µM | 350,000 compounds, 0.36% hits | AID 720511;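 active means mean added fluorescence quench of at least 8% versus neutral control, with both replicates also reaching 8%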;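 further: cells transiently co-express mutant CFTR-F508del with the halide-sensitive YFP; corrector assay measuring rescue of mutant channel to the surface after 24 h compound exposure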
INS-1E GSIS act: GLuc luminescence reporter in INS-1E cells, primary screen for activators of glucose-dependent secretion of insulin. activation, % at 16.6 µM. INS-1E GLuc reporter insulin secretion, 2-3 h. 370,000 compounds, 0.61% hits. AID 743287;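 active means lowest replicate activation of at least 40%, so every replicate reaches that level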;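 further: 0% = median of neutral control wells and 100% = median of IBMX positive control wells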
RAD54 branch: RAD54 (human) branch migration inhibition; Q92698; RAD54 Holliday junction branch migration, FAM/BHQ fluorescence; inhibition, % at 10.4 µM; 360,000 compounds, 0.14% hits;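 active means mean normalized replicate activity at least 40 and at least half of replicates scoring 40 or more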;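 further: 0% = median of neutral control wells and 100% = median of positive control wells; inhibitors cause a drop in the FAM fluorescence signal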
Target sequence (Q92698 whole entry, looked up): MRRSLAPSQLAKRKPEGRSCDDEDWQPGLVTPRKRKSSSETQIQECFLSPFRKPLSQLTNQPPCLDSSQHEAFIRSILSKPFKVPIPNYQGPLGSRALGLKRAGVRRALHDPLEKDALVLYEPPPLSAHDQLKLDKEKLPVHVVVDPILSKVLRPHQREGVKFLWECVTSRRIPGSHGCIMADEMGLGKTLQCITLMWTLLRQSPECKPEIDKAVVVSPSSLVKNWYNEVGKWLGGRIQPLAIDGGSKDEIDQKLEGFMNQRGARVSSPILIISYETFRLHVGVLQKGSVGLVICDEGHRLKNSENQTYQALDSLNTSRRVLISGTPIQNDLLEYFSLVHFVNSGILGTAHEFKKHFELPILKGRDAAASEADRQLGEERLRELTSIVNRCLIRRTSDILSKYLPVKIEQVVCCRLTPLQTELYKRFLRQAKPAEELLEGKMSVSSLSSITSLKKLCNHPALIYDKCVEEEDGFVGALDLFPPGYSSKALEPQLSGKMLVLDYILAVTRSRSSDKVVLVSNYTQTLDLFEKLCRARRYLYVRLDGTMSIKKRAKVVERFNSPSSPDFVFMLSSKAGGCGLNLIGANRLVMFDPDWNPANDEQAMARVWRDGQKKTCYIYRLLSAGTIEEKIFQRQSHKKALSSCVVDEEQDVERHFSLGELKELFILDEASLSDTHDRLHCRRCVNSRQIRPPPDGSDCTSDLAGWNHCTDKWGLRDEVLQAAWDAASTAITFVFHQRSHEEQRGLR
The depositor's hits bear a star; ! = a repeat was not active.

For CSc1ncccc1-c1nc2ccccc2[nH]1 the results were INS-1E GSIS act 11 and RAD54 branch -14.
COc1ccc2c3c(n(C)c2c1)[C@H](CO)NCC31CN(CC2CC2)C1 was read as RAD52 inh 62*, LGR2 inh 1, EWS-Fli block -5, F508del corr -1 and INS-1E GSIS act 17.
Cc1ccc(-c2ccc3c(c2)O[C@@H](CN(C)Cc2ccncc2)[C@H](C)CN([C@H](C)CO)S3(=O)=O)cc1 was read as RAD52 inh 14, LGR2 inh 2, EWS-Fli block 74*, F508del corr 6, INS-1E GSIS act -29 and RAD54 branch 2.
Screening Cc1ccc(C(=O)Nc2ccc3c(c2)OCCO3)cc1 returned RAD52 inh -9, LGR2 inh 67*, EWS-Fli block 69*, F508del corr 0, INS-1E GSIS act -4 and RAD54 branch -8.
O=C1C=CCCN1C(=O)/C=C/c1cccc(C(F)(F)F)c1 was read as RAD52 inh 17, EWS-Fli block 62* and F508del corr 8.
CS(=O)(=O)n1nc(-c2ccc(Cl)cc2)nc1N was read as RAD52 inh -19, LGR2 inh -8, EWS-Fli block -16, F508del corr -1 and INS-1E GSIS act 9.
For CNC[C@@H]1Oc2cc(C#CC3CCCCC3)ccc2S(=O)(=O)N([C@@H](C)CO)C[C@@H]1C the results were RAD52 inh 12, LGR2 inh 34, EWS-Fli block 56*, F508del corr 0, INS-1E GSIS act 12 and RAD54 branch 2.
CCOC(=O)Cc1csc(NC(=O)/C=C/c2cccc(Br)c2)n1 was read as RAD52 inh 1, LGR2 inh 12, EWS-Fli block 5, F508del corr -3, INS-1E GSIS act -1 and RAD54 branch 4.
Screening O=C(Nc1ccc(F)cc1)N1CCCCN2[C@H](CO)[C@H](c3ccc(-c4ccccc4F)cc3)[C@@H]2C1 returned RAD52 inh -20, EWS-Fli block 2, F508del corr -4 and RAD54 branch -1.
O=[N+]([O-])c1ccc(-c2nc(C(Cl)Cl)c3ccccc3n2)cc1 was read as RAD52 inh -11, LGR2 inh 41, EWS-Fli block 67*, F508del corr -2, INS-1E GSIS act 1 and RAD54 branch -6.
`FC(F)(F)c1cc(CCN2CCNC[C@@H]2CC2CCCCC2)cc(C(F)(F)F)c1` gave RAD52 inh 38, LGR2 inh 13, EWS-Fli block 55*, F508del corr 4, INS-1E GSIS act active and RAD54 branch 3.
`CCOCCCNC(=O)c1cc2c(-c3ccc(Cl)cc3)nn(C)c2s1` gave RAD52 inh -21, LGR2 inh -19, EWS-Fli block 12, F508del corr 2, INS-1E GSIS act -14 and RAD54 branch -2.
For O=C1/C(=C\c2cccc([N+](=O)[O-])c2O)SC(=S)N1Cc1ccccc1 the results were RAD52 inh -32, LGR2 inh 7, EWS-Fli block -10, F508del corr 2, INS-1E GSIS act -24 and RAD54 branch 8.
Screening N#C/C(=C/c1ccc(-c2ccccc2)o1)c1nc(-c2cccs2)cs1 returned RAD52 inh -196, LGR2 inh -10, EWS-Fli block 83* and INS-1E GSIS act 0.
Screening COc1ccc(-n2sc3ccc(F)cc3c2=O)cc1 returned RAD52 inh -24, LGR2 inh inconclusive, EWS-Fli block -27, F508del corr 0, INS-1E GSIS act 32 and RAD54 branch 0.
Screening CO[C@H]1CN(C)C(=O)c2ccc(NC(=O)c3ccc(Oc4ccccc4)cc3)cc2OC[C@H](C)NC[C@H]1C returned RAD52 inh 52*, LGR2 inh 7, EWS-Fli block 18, F508del corr -2 and RAD54 branch 7.
Screening Cc1ccc2c(c1)[C@H]1[C@H](CO2)[C@H](c2ccccc2)[C@]2(C)C(=O)Nc3ccc(F)cc3C(=O)N12 returned RAD52 inh -2, EWS-Fli block 56*, F508del corr -3 and RAD54 branch -14.
`N#CCCn1c2ccccc2c2nc3ccccc3nc21` gave LGR2 inh -14, INS-1E GSIS act 41* and RAD54 branch 5.
For O=[N+]([O-])c1cccc(/C=N/n2c(-c3cccnc3)n[nH]c2=S)c1 the results were LGR2 inh -2, INS-1E GSIS act 54* and RAD54 branch 3.
CCOC(=O)c1cn2nc(Oc3ccc(C)cc3)ccc2n1 was read as RAD52 inh -6, LGR2 inh -20, EWS-Fli block -15, F508del corr 0, INS-1E GSIS act 13 and RAD54 branch -2.
For CCCCN(C)C(=S)Nc1ccc2nc(N3CCN(CC)CC3)cc(C)c2c1 the results were RAD52 inh 48, LGR2 inh 6, EWS-Fli block 3 and F508del corr 1.
Screening COc1cc(SC)ccc1C(=O)N1CCN(c2ccccc2OC)CC1 returned RAD52 inh -13, LGR2 inh -5, EWS-Fli block inconclusive, F508del corr 14*, INS-1E GSIS act 2 and RAD54 branch 6.
CCOC(=O)c1c(C=O)c2sc(C)cc2n1C was read as RAD52 inh -19, LGR2 inh -22, EWS-Fli block -2, F508del corr 0, INS-1E GSIS act 1 and RAD54 branch -1.
`O=C(Nc1cccc(F)c1)N1CCCCN2[C@@H](CO)[C@@H](c3ccc(C#Cc4ccccc4)cc3)[C@@H]2C1` gave RAD52 inh -20, LGR2 inh 11, EWS-Fli block 76*, F508del corr -11, INS-1E GSIS act -1 and RAD54 branch 7.
O=C1Nc2cnc(Cl)nc2Nc2ccccc21 was read as RAD52 inh 18, LGR2 inh 29, EWS-Fli block 3, F508del corr -4 and INS-1E GSIS act 87*.
CCC1=NN(C(=O)Cc2ccc(OC)cc2)C(O)(C(F)(F)F)C1 (stereo not drawn) was read as RAD52 inh -13, LGR2 inh 14, EWS-Fli block -9, F508del corr 0, INS-1E GSIS act 3 and RAD54 branch -1.
Screening CCCNC(=O)C1(C)CCN(C(=O)c2cccc(OC(F)(F)F)c2)C1 (stereo not drawn) returned RAD52 inh -6, LGR2 inh 6, EWS-Fli block 0, F508del corr -1, INS-1E GSIS act 18 and RAD54 branch 1.
